Screening data as filed in PubChem BioAssay.
A selection: hits, their analogues and other compounds. The true share with any hit is near 2.8%.
Calpain2 inh = inhibitors of pig calpain II; purified calpain II, fluorogenic peptide substrate, 30 min; inhibition, % at 16 µM; hit rate 0.37% among 220,000; AID 1236;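 active means inhibition above about 50%, limit read from the data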
Mcl1-Noxa inh = disrupts binding of human Mcl-1 to Noxa peptide. Q07820. TR-FRET Mcl-1/Noxa peptide binding, 2 h. inhibition, % at 21.7 µM. hit rate 1.5% among 220,000. AID 1022;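 active means compounds that cut the protein-peptide binding signal by more than 50% relative to plate controls in a single-dose test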;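 further: His-tagged Mcl-1 with rhodamine Noxa BH3 peptide and terbium anti-His antibody; 0% = Mcl-1 plus Noxa peptide wells and 100% = peptide-only wells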
Target sequence (Q07820 whole entry, looked up): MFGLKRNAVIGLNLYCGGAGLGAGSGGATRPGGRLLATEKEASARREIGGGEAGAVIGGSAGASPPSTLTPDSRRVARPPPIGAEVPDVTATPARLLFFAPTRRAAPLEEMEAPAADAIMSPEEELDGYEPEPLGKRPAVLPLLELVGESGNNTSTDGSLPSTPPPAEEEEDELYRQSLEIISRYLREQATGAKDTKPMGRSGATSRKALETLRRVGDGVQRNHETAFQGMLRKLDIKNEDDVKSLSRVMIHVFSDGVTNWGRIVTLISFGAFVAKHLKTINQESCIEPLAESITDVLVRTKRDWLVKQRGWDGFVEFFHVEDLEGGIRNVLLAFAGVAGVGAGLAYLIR
TNF death inh = blocks TNF-alpha induced death of Jurkat FADD-/- cells | Jurkat FADD-/- TNF necroptosis rescue, ATP luminescence, 24 h; 0 = TNF only, 100 = no-TNF cells | AID 463075 | activation (protection from cell death), % at 10 µM | hit rate 0.068% among 220,000;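 active means activation, meaning protection from cell death, of at least 50% relative to plate controls; inactive means activation below 50%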;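 further: necroptosis triggered by 40 ng/mL TNF-alpha added together with compound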
L929 necroptosis = L929 zVAD cell death inhibition. hit rate 0.38% among 220,000. L929 zVAD necroptosis rescue, ATP luminescence, 24 h; with zVAD 60 µM. viability rescue, % at 10 µM;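 active means activation, scaled between plate controls, above about 75%, limit read from the data; inactive means activation under that limit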;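 further: 0% = zVAD with DMSO and 100% = DMSO alone without zVAD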
Mcl1 Bid PPI = Mcl-1/Bid interaction inhibition; inhibition, % at 21.7 µM; hit rate 0.97% among 220,000; TR-FRET Mcl-1/Bid-Dy647 peptide binding, 1536-well;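 active means compounds that cut the binding signal by more than half at the single screening dose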;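 further: His-tagged Mcl-1 with europium anti-His antibody binding Bid BH3 peptide; 0% = Mcl-1 plus peptide wells and 100% = peptide-only wells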
Mcl-1 Bim block = inhibitors of Bim-Mcl-1 interaction, human | Q07820 | Bead-based flow cytometry, Bim peptide-Mcl-1 binding | hit rate 0.1% among 190,000 | AID 1009 | inhibition, % at 10 µM; in the data active means inhibition above about 40%;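 further: 0% = no compound tracer wells and 100% = peptide blocker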
Starred values were filed as active, the others as inactive; i = inactive; · = not tested or not shown.

SMILES	Calpain2 inh	Mcl1-Noxa inh	TNF death inh	L929 necroptosis	Mcl1 Bid PPI	Mcl-1 Bim block
Cc1ccccc1NC(=O)N1CCN(C/C=C/c2ccccc2)CC1	3	1	0	1	-25	1
CCn1c2ccccc2c2cc(/C=N/NC(=O)c3ccc(O)cc3)ccc21	-110	42	-3	34	-7	-5
COCCCNC(=O)c1ccccc1Oc1ccccc1	-32	0	2	2	-21	0
CCOc1ccc2cc(/C=C/C(=O)c3ccco3)c(Cl)nc2c1	-120	-23	-12	1	59*	1
O=C(N/C=C/n1cnc2cc(C(F)(F)F)ccc21)c1ccccc1	41	6	0	0	12	-2
Cc1ccc(SCC(=O)N2N=CCC2c2ccccc2)cc1 (centres undefined)	3	15	68*	7	1	-4
CN1CCN(C(=S)NCCc2ccccc2)CC1	-7	27	-3	1	42	-3
O=C1OCC2OC(O)C(O)C(O)C2OC(=O)c2cc(O)c(O)c(O)c2-c2c(O)c(O)c3oc(=O)c4c(c(O)c(O)c5oc(=O)c2c3c54)-c2c1cc(O)c(O)c2O (centres undefined)	39	105*	0	1	-10	·
NS(=O)(=O)c1ccc(N=Nc2ccc(=O)[nH]c2O)cc1	17	63*	-2	1	-41	·
COC(=O)c1ccc(Sc2ccccn2)c([N+](=O)[O-])c1	-8	-2	1	0	55*	-5
CCOC(=O)N1CCC(NC(=O)c2ccc(CS(=O)(=O)c3ccccc3C)o2)CC1	1	0	0	0	-14	2
CCC1=NN2C(=N)/C(=C\c3ccc(OCc4cc(=O)n5nc(CC)sc5n4)c(OC)c3)C(=O)N=C2S1	-47	94*	1	4	-66	2
COc1ccc(NS(=O)(=O)c2cccc(C(=O)N/N=C/c3ccc4c(c3)OCCO4)c2)cc1	-32	32	1	3	65*	-1
O=C(N1CCCCC1)N1CCN(S(=O)(=O)c2ccc(Cl)cc2)CC1	-2	-6	1	1	-17	-3
O=C(NCc1ccco1)c1cc2ccc(O)cc2oc1=O	i	56*	-10	0	-75	0
CCc1ccc(Nc2nnc(SCC(=O)Nc3sccc3C(N)=O)s2)cc1	-23	53*	0	63	-18	-3
COc1ccc(N/C(=C(/C(Cl)=C(Cl)Cl)[N+](=O)[O-])n2nnc3ccccc32)cc1OC	i	36	0	0	75*	2
CCCCNCCCOc1ccc(C)cc1Br	3	32	5	0	29	0
N#Cc1ccc(N2CCN(C(=O)c3cccc(F)c3)CC2)c(F)c1	-1	-9	-2	-1	-16	-4
CCn1c(-c2cc(C3CC3)nc3ccccc23)n[nH]c1=S	-11	55*	16	0	-11	-5
Cn1c(=O)c(C(=O)CSc2nncs2)c(N)n(Cc2ccccc2)c1=O	1	-3	-1	1	1	-5
O=c1cc(CO)oc(C(Nc2ccccn2)c2ccccc2Cl)c1O (centres undefined)	-1	45	0	2	7	0
C=CCOc1ccccc1/C=c1\sc2nc(-c3oc4ccccc4c3C)nn2c1=O	·	·	0	2	·	·
CCOC(=O)C1CCN(C(c2cccnc2)c2c(NC(=O)c3ccco3)sc(C)c2C)CC1 (centres undefined)	-7	-5	-8	-1	-79	0
O=C(COc1ccccc1C(=O)N/N=C\c1ccc(O)c(O)c1)N/N=C/c1ccc(O)c(O)c1	-3	100*	-10	0	-40	12
SMILES	Calpain2 inh	Mcl1-Noxa inh	TNF death inh	L929 necroptosis	Mcl1 Bid PPI	Mcl-1 Bim block
O=C(CCN1CCc2ccccc2C1)Nc1ccccc1	-36	-11	1	1	-53	2
CC1(C)C/C(=N\NC(=S)Nc2ccccc2F)c2cc(O)ccc2O1	-74	-35	3	67	-80	1
CN(C)S(=O)(=O)N1CCN(c2cccc(Cl)c2)CC1	17	55*	-1	0	-8	9
O=C(Nc1ccc2ccccc2c1)C(=O)C1C(=O)Nc2ccccc21 (centres undefined)	51*	-58	0	2	-57	·
COC(=O)c1ccc(CSc2nnc(NCc3ccccc3)s2)o1	33	3	2	3	-8	-3
COc1ccc2c(c1)c(=O)oc1cc3oc(C)c(C)c3cc12	-47	56*	-1	0	67*	-4
Cc1cc(C(=O)NC2CC2)c2ccccc2n1	25	9	0	1	3	3
Cc1cc(C)cc(NC(=O)CSCc2nc3c(nnn3Cc3ccc(F)cc3)c(=O)[nH]2)c1	·	·	0	-1	·	·
Cc1ccc(Cn2nc(C)c(NC(=O)CSc3nc4c(c(C(F)(F)F)n3)CCc3ccccc3-4)c2C)cc1	-7	34	3	1	74*	-3
Cc1[nH]n(-c2ccc(C(=O)O)cc2)c(=O)c1CCO	58*	4	0	1	-44	0
COc1cc(/C=N/N=C2/NC(=O)C(CC(=O)O)S2)ccc1OCc1ccc(Cl)cc1 (centres undefined)	-38	14	2	1	-28	-5
CC1CCc2c(C(=O)Nc3ccc(N4CCOCC4)cc3)csc2C1 (centres undefined)	-25	67*	1	6	-3	-1
Cc1ccc(C2(CCNCc3ccc(N(C)C)cc3)CCOC(C(C)C)C2)cc1 (centres undefined)	-16	56*	1	9	-35	0
Fc1ccc(NC(=S)N2CCCC(c3ccccc3)=N2)cc1	3	6	1	0	-12	·
O=C(CNC(=O)C12CC3CC(CC(C3)C1)C2)N1CCN(S(=O)(=O)/C=C/c2ccccc2)CC1	-5	-4	-2	0	-7	-2
O=C(Nc1ccccc1)c1snc2c(=O)[nH]cnc12	30	-2	0	2	-4	16
O=C(O)c1ccc(-c2cccc([N+](=O)[O-])c2)o1	7	17	1	0	-27	·
CCCCCCN1C=CC(=C/C=C(\C#N)C(=O)OCC)C=C1	28	5	9	1	1	-2
CCC(C)NC(=S)NNC(=O)c1ccc(C(C)(C)C)cc1 (centres undefined)	15	-56	-2	2	-58	25
COc1ccc(NC(=O)Cc2cccs2)c(OC)c1	0	20	1	2	-12	-7
N#CC(c1ccc(Cl)cc1)(c1ncc(C(F)(F)F)cc1Cl)N1CCOCC1 (centres undefined)	33	9	-2	0	45	-1
